Source: PubChem BioAssay (National Center for Advancing Translational Sciences (NCATS))
Most compounds without a hit are left out; they make up all but 12% or so of the library.
HP1b binding inh: HP1-beta chromodomain-methylated histone interaction inhibition; Potency, µM (doses to about 114 µM), most hits filed as inhibitors; P83916; AlphaScreen HP1-beta / biotin-H3K9me3 peptide binding; hit rate 0.56% among 390,000; further: nearly all actives have a fitted effect of over 70% in size
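AlphaScreen: HP1-beta (50 nM) preformed 30 min with biotin-H3(1-18)K9me3 peptide (50 nM) in PBS pH 7.4, 0.01% Tween-20. Compound added for 30 min at RT, then streptavidin donor/nickel chelate acceptor beads (10 ug/mL) for 30 min.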
BAZ2B block: inhibitors of human BAZ2B bromodomain; Q9UIF8; AlphaScreen BAZ2B-H3K14Ac peptide displacement; Potency, µM (top dose mostly 114 µM), usual class: inhibitors; hit rate 4.4% among 360,000; further: nearly all actives have a fitted effect of over 60% in size
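BAZ2B 50 nM plus b-H3(5-23)K14Ac 50 nM, PBS pH 7.4/0.01% Tween-20, 30 min RT; compound added (max 110 uM), 30 min RT; streptavidin donor/Ni-chelate acceptor beads 10 ug/mL final, 20 min dark; AlphaScreen read.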
Sfp inh: blocks B. subtilis Sfp PPTase activity | Potency, µM, actives largely listed as inhibitors | hit rate 3.5% among 310,000 | AID 1490 | Biochemical Sfp PPTase activity, qHTS;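 further: the enzyme is Sfp with the accession as filed and its product quenches rhodamine fluorescence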
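Step 1, compound plus 15 nM Sfp-PPTase, 15 min, room temperature. Step 2, add rhodamine-CoA (5 uM) and BHQ-2-YbbR (12.5 uM). Step 3, read 525/598 nm fluorescence at 0 and 30 min.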
JMJD2A Tudor inh: inhibitors of human JMJD2A Tudor domain; O75164; AlphaScreen JMJD2A-Tudor / H3K4me3 peptide binding; Potency, µM (series often up to 114 µM), hits mostly inhibitors; hit rate 4.4% among 390,000; AID 504339; further: nearly all actives have a fitted effect of over 50% in size
Target sequence (O75164 whole entry, looked up, the tested form may be a part): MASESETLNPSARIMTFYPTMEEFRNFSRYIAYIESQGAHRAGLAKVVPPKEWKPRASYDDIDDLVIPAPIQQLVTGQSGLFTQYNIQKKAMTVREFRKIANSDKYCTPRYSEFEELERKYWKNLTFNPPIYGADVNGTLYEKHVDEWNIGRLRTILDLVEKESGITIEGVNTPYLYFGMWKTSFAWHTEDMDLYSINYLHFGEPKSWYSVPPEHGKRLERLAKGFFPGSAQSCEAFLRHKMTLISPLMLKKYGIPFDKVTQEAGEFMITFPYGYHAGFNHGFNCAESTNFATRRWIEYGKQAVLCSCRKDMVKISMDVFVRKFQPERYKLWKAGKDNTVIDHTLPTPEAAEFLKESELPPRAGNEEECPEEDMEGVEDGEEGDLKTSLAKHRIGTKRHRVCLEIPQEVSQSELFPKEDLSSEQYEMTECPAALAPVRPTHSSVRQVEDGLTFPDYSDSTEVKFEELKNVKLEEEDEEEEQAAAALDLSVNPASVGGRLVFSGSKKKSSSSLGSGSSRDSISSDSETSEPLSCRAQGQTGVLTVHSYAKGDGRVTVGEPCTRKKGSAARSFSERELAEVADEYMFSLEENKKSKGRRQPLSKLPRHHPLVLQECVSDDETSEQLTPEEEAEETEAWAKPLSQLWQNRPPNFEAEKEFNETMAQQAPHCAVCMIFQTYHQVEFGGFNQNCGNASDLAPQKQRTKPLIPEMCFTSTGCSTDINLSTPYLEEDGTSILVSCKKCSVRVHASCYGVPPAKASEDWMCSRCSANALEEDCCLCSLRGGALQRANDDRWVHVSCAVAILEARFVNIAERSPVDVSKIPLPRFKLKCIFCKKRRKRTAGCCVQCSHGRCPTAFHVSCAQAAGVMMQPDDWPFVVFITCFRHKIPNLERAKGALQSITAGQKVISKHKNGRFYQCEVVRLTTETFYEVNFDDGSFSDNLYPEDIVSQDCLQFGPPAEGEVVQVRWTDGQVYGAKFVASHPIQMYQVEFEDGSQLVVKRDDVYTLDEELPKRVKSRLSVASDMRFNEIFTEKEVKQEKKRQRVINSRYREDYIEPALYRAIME
PLK1 PBD inh: inhibitors of human PLK1 polo-box domain binding; P53350; Plk1 PBD binding of FITC phosphopeptide, fluorescence polarization; Potency, µM, actives largely listed as inhibitors; hit rate 2.8% among 360,000; AID 720504; further: series mostly up to about 57 µM; nearly all actives have a fitted effect of over 65% in size
G9a block: inhibitors of human histone lysine methyltransferase G9a. hit rate 8.8% among 350,000. G9a H3K9 monomethylation, AlphaScreen, 2 h. Q96KQ7. Potency, µM (doses to about 102 µM), hits mostly inhibitors; further: nearly all actives have a fitted effect of over 75% in size
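Readings reflect AlphaScreen signal from monomethyl-H3K9 antibody detection. HMT at 20 nM; substrate b-H3K9 500 nM; cofactor SAM 20 uM; 2 h RT reaction; compounds tested as titrations in qHTS with 15 min preincubation.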
Each line names hits and unclear results; the compound was inactive in the other large screens. The call rests on the fitted dose curve; in most records, active means well fitted curve in the direction sought with a large enough effect; inconclusive means small, poorly fitted or top-dose-only effect, or another doubt; inactive means no such curve, though single readings can be large; an effect the other way counts as inactive or inconclusive.

COc1ccc(-c2noc(N3CCC(C(=O)NC(C)c4ccccc4)CC3)n2)cc1 (centres undefined)	none (no result: G9a block)
COc1cccc(/C=C2\SC(=S)N(NC(=O)c3ccncc3)C2=O)c1	none
C/C(=N\Nc1nnc(C)c(=O)[nH]1)C(=O)O	BAZ2B block 13µM, JMJD2A Tudor inh inconclusive
O=S1(=O)CCN(Cc2ccccc2C(F)(F)F)CC1	none
O=C(NC1CCCC1)c1c[nH]c2ccc(S(=O)(=O)Nc3cccc(C(F)(F)F)c3)cc2c1=O	JMJD2A Tudor inh inconclusive (no result: BAZ2B block, Sfp inh, PLK1 PBD inh)
COc1cccc(OC)c1C(=O)NC(=S)NCc1cccnc1	none
CC(=O)Cc1nsc(Nc2ccccc2)n1	G9a block 79.4µM
O=C(NC(NC(=S)Nc1ccccc1C(=O)O)C(Cl)(Cl)Cl)c1ccccc1 (centres undefined)	HP1b binding inh inconclusive, BAZ2B block inconclusive, Sfp inh 35.5µM, JMJD2A Tudor inh 50.1µM, PLK1 PBD inh 5.97µM, G9a block 25.1µM
CC(NO)/C(=N\O)c1cccs1 (centres undefined)	HP1b binding inh inconclusive, BAZ2B block inconclusive, Sfp inh inconclusive, JMJD2A Tudor inh 79µM, G9a block 4µM
Cc1cc(C)c(N)c(C(=O)O)c1	none
CC(=O)OC/C=C(C)/C=C/C=C(C)/C=C/C1=C(C)CCCC1(C)C	none (no result: HP1b binding inh, BAZ2B block, JMJD2A Tudor inh, PLK1 PBD inh)
COc1ccc(/C=N/n2c(C3CCCCC3)n[nH]c2=S)c(OC)c1	BAZ2B block inconclusive, JMJD2A Tudor inh 40µM, G9a block 14µM
CC(C)NC(=O)N1CCC2(CC1)CCN(S(C)(=O)=O)CC2	none (no result: HP1b binding inh, BAZ2B block, JMJD2A Tudor inh, PLK1 PBD inh)
O=C(Cc1ccccc1F)Nc1nc(-c2ccc(F)c(F)c2)cs1	none
c1ccc(OCc2nn3c(-c4cccnc4)nnc3s2)cc1	none
FC(F)(F)c1cccc(NC(=S)N(CCCN2CCCC2)Cc2cccn2Cc2ccc(Cl)cc2)c1	Sfp inh 56µM, JMJD2A Tudor inh inconclusive, G9a block 45µM
COc1cc(OC)c(OC)cc1CN1CCCC(C(=O)c2sccc2C)C1 (centres undefined)	none (no result: G9a block)
CC(C)c1ccc(O)c(C(=O)c2cnn(-c3ccccc3)c2)c1	none (no result: BAZ2B block, Sfp inh, G9a block)
Cc1ccc2[nH]cc(/C=C/c3cc[n+](C)cc3)c2c1	G9a block 45µM
COC(=O)c1cc(NS(=O)(=O)c2ccc(N3CCOCC3)c([N+](=O)[O-])c2)cc(C(=O)OC)c1	BAZ2B block inconclusive, JMJD2A Tudor inh inconclusive, G9a block inconclusive
Cc1ccc(S(=O)(=O)Nc2ccc(NS(=O)(=O)c3ccc(C)cc3)c3ncccc23)cc1	none (no result: HP1b binding inh, BAZ2B block, PLK1 PBD inh, G9a block)
Cc1cc(N2CCN(c3ccccc3)CC2)nc2ccccc12	none
CN(C)CCOC(=O)[C@@H](c1ccccc1)C1(O)CCCC1	none (no result: HP1b binding inh, BAZ2B block, JMJD2A Tudor inh, PLK1 PBD inh)
Cc1n[nH]c(=O)c2c(NC(=O)CSc3nnc(-c4ccco4)n3C)oc(C)c12	G9a block inconclusive (no result: Sfp inh)
COC(=O)c1ccc(/C=C2\SC(=S)N(CCCC(=O)NCCCN3CCOCC3)C2=O)cc1	HP1b binding inh 71µM, BAZ2B block inconclusive, G9a block inconclusive
COc1cc(/C=N/NC(=O)CC#N)cc(Br)c1O	HP1b binding inh inconclusive, BAZ2B block 50.1µM, JMJD2A Tudor inh 35.5µM, PLK1 PBD inh 10.6µM
O=c1nc(SCc2c(F)cccc2Cl)nc(-c2ccc(Cl)cc2)[nH]1	PLK1 PBD inh 21µM, G9a block inconclusive
COc1cc(NC(=O)COC(=O)CCCC2=NS(=O)(=O)c3ccccc3N2)cc(OC)c1	PLK1 PBD inh 21µM (no result: G9a block)
CC(C)=CCC/C(C)=C/Cc1c(O)ccc(C(=O)/C=C/c2ccc(O)cc2)c1O	BAZ2B block inconclusive, JMJD2A Tudor inh inconclusive, G9a block inconclusive
O=C(CCc1c[nH]c2ccccc12)Nc1ncccc1O	BAZ2B block 56µM, G9a block inconclusive
CCn1c(=S)sc2c(=O)n(-c3ccccc3)c(SC)nc21	Sfp inh inconclusive, G9a block 45µM
Cc1ccc(/C=N/NC(=O)C2(O)c3ccccc3-c3ccccc32)o1	Sfp inh inconclusive, G9a block 56µM
Cc1ccc(CC(=O)NNC(=O)c2ccncc2)cc1C	HP1b binding inh inconclusive, PLK1 PBD inh 12µM, G9a block 4.5µM (no result: Sfp inh)
COc1cc2c(cc1NC(=O)C(C)Oc1ccc(Cl)cc1Cl)oc1ccccc12 (centres undefined)	G9a block inconclusive (no result: Sfp inh, PLK1 PBD inh)
CC(CNC(=O)c1ccccc1Cl)c1ccccc1 (centres undefined)	none (no result: G9a block)
CCCOc1ccc(C2C(C(=O)c3cc4ccccc4o3)=C(O)C(=O)N2c2cc(C)on2)cc1 (centres undefined)	JMJD2A Tudor inh inconclusive, PLK1 PBD inh inconclusive, G9a block 32µM
CCOc1ccc(C(=O)Nc2cc(-c3nc4ccccc4[nH]3)ccc2Cl)cc1[N+](=O)[O-]	Sfp inh inconclusive, JMJD2A Tudor inh 79µM, G9a block inconclusive
CC#CCOCC/C=C1/c2ccccc2C(OC)C1C (centres undefined)	none (no result: HP1b binding inh, BAZ2B block, JMJD2A Tudor inh, PLK1 PBD inh, G9a block)
COc1cc(NC(=O)C2=C(C)Nc3nnnn3C2c2ccc(SC)cc2)c(OC)cc1Cl (centres undefined)	JMJD2A Tudor inh inconclusive (no result: Sfp inh, PLK1 PBD inh)
CCn1c(C)c(C2N3CC4(C)CN2CC(C)(C3)C4=O)c2ccccc21 (centres undefined)	none (no result: Sfp inh, PLK1 PBD inh)
C/C(=C\c1ccc(C)o1)C(=O)c1c(C)cc(C)[nH]c1=O	Sfp inh 32µM, G9a block 50µM (no result: BAZ2B block)
COCCCNC(=O)c1cnc2sc(N3CCCCCC3)nn2c1=O	none (no result: Sfp inh, PLK1 PBD inh)
Cc1cc(C)cc(NC(=O)CCS(=O)(=O)c2ccc3c(c2)oc(=O)n3C)c1	none (no result: Sfp inh, PLK1 PBD inh)
Nc1nc(=O)n(C2CCCO2)cc1Br (centres undefined)	none (no result: BAZ2B block, Sfp inh, G9a block)
O=C(CN(CC1CCCO1)C(=O)CNS(=O)(=O)c1ccc(F)cc1)NC1CCCCC1 (centres undefined)	none
COCCN(CCOC)Cc1c(O)ccc2c1O/C(=C\c1ccc(C)o1)C2=O	BAZ2B block inconclusive, Sfp inh 2.8µM, G9a block 1µM
CCCS(=O)(=O)N1CCN(c2cc3c(cc2[N+](=O)[O-])n(C)c(=O)n3C)CC1	BAZ2B block 56.2µM
O=C(O)Cn1nc(-c2ccccc2)cc1-c1ccccc1	JMJD2A Tudor inh inconclusive, PLK1 PBD inh 21µM (no result: G9a block)
Cc1ccc(-c2nc(S(=O)(=O)c3ccc(C)cc3)c(N3CCOCC3)o2)cc1	HP1b binding inh inconclusive, BAZ2B block inconclusive, JMJD2A Tudor inh 79µM, G9a block 4.5µM
Cc1ccc(-c2cc(C(=O)Nc3ccc(S(=O)(=O)Nc4ncccn4)cc3)c3ccccc3n2)cc1	PLK1 PBD inh inconclusive
Cc1ccc(CCNC(=O)c2cnc3c(-c4ccc(F)cc4)c(C)nn3c2C)cc1	none (no result: Sfp inh, PLK1 PBD inh)
